This is an account of results in PubChem BioAssay AID651692 (Broad Institute, 2012).

Results with a measured potency or affinity are listed apart. The source made the active and inactive calls.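 Rule for the calls: active = fitted half-maximal concentration for loss of cell signal no higher than twice the top valid tested concentration; inconclusive = flat curve at 30 to 70% inhibition, or poor fit; inactive = flat within 30%, signal rise, or potency above limit.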

A short description of this experiment: cytotoxicity toward MDA-MB-231 breast cancer cells – cell-based, CellTiter-Glo luminescence, cherry-pick, cytotoxicity control for RAD54 inhibitor project, dose response (AID 651692).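 Note: more negative values mean stronger loss of viable cell signal.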 To be noted: MDA-MB-231 viability, 24 h; series mostly up to 26 µM.
As to `CCN(CC)CCOc1c(Br)ccc2c1sc1nc3n(c(=O)c12)CCC3`, the outcome was inactive.

For the compound `CCCN(CCC)CCCNC(=O)c1cc2c(-c3ccc(OC)c(OC)c3)nn(C)c2s1`, the result was inactive.

For `CCN(CC)CCCNc1nc(-c2ccccc2)nc2ccccc12`, the outcome was inactive.

Regarding `CCNC(=O)c1cc2c(=O)n3cccc(C)c3nc2n(CCc2ccccc2)c1=N`, the compound was classed as inactive.

For the compound `Cc1ccsc1-c1cc2nc(NCCCN(C)C)n(C)c(=O)c2s1`, the compound was classed as inactive.

For `Cc1ccc2nc3c(c(Nc4ccc5c(c4)OCCO5)c2c1)CCC3`, the result was inactive.

With `COc1ccc2cc3cc(C(=O)NCCCN4CCOCC4)oc3nc2c1`, the call was inactive.

As to `Cc1ccc(S(=O)(=O)CCSc2ccc(C(F)(F)F)cn2)cc1`, the call was inactive.

As for `CCN(CC)CC(O)c1ccc2ccc3ccc(O)cc3c2c1` (centres undefined), the call was inactive.

`CCCN(CCC)c1nc(-c2ccccn2)nc2ccccc12`: the call was inactive.

Consider `Nc1cc2ccncc2c2ccccc12`, for which the result was inactive.

As to `CN(C)CCCNc1c2c(nc3ccccc13)CCC2`, the result was inactive.

Consider `COc1ccc2nc(-c3ccc(N)cc3)[nH]c2c1`, for which the result was inactive.

Take `CCN(CC)CCCNC(=O)c1cc2c(-c3cccc(OC)c3)nn(C)c2s1`: the compound was called inactive.

For the compound `CCN1CCN(c2nn3c(=O)c4ccccc4nc3c3ccccc23)CC1`, the call was inactive.

With `CCOC(=O)c1c(NC(=O)c2ccc(S(=O)(=O)N3CCOCC3)cc2)sc2c1CCN(C(C)C)C2`, the call was inactive.

With `CCOc1cc2nc(-c3ccc(OC)c(OC)c3)nc(NCCCN3CCOCC3)c2cc1OC`, the call was inactive.

As for `CCCNc1nc2nc3ccccn3c(=O)c2cc1C(=O)NCCN1CCOCC1`, the outcome was inactive.

On to `CCOC(=O)c1cnc2c(ccc3ccccc32)c1NCCCN(C)C`, for which the result was inactive.
